Bioassay records (PubChem)
Gal4-VP16 FLuc: counter-screen for ROR gamma inhibitors: Gal4-VP16 reporter; 310,000 compounds, 3.5% hits; Potency, µM (doses to about 53.6 µM), for inactives: at the top dose activity, negative = inhibition, actives largely listed as inhibitors; Drosophila S2 Gal4-VP16 UAS-luciferase, luminescence, 20 h;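 also: Gal4-VP16 expression switched on by copper sulfate through the metallothionein promoter; potency is read from the fitted curve at half-maximal effect; nearly all actives have a fitted effect of over 50% in size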
DT40 TDP1 no CPT: qHTS for Inhibitors of human tyrosyl-DNA phosphodiesterase 1 (TDP1): qHTS in cells in absence of CPT; DT40 Tdp1-/- hTDP1 cells, no CPT, ATP luminescence, 48 h; Potency, µM (titrated, usually from 46.2 µM), inactives show at the highest dose activity change, negative = growth inhibition, actives largely listed as inhibitors; 420,000 compounds, 15% hits; also: potency is read from the fitted curve at half-maximal effect; nearly all actives have a fitted effect of over 55% in size
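Cells were dispensed at 400 per well, compounds added by pin tool, plates incubated ≥48 hr at 37 °C, then CellTiter-Glo added for 30 min at room temperature before luminescence reading. Line: DT40 Tdp1-/- complemented with hTDP1; camptothecin omitted.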
TDP1 cell CPT: growth inhibition of DT40 Tdp1-/-;hTDP1 cells with camptothecin (screen for TDP1 inhibitors); chicken DT40 Tdp1-/-;hTDP1 cells + 20 nM CPT, ATP luminescence, 48 h; Potency, µM (titrated, usually from 46.2 µM), without a hit: at the highest dose activity change, negative = growth inhibition, usual class: inhibitors; 420,000 compounds, 12% hits; AID 686979; also: potency is read from the fitted curve at half-maximal effect; nearly all actives have a fitted effect of over 55% in size
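Chicken DT40 Tdp1-/- cells complemented with human TDP1, 400 cells/well, exposed to compounds plus 20 nM camptothecin for at least 48 h at 37 C; viability read as ATP content by CellTiter-Glo luminescence.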
RORg inh: blocks mouse ROR gamma transcriptional activity | P51450 | Drosophila S2 Gal4-RORgamma UAS-luciferase reporter, 20 h | Potency, µM (titrated, usually from 53.6 µM), for inactives: at the highest dose activity change, negative = inhibition, most hits filed as inhibitors | 310,000 compounds, 5.4% hits | AID 2551; also: potency is read from the fitted curve at half-maximal effect; nearly all actives have a fitted effect of over 60% in size
Target sequence (P51450 whole entry, looked up, the tested form may be a part): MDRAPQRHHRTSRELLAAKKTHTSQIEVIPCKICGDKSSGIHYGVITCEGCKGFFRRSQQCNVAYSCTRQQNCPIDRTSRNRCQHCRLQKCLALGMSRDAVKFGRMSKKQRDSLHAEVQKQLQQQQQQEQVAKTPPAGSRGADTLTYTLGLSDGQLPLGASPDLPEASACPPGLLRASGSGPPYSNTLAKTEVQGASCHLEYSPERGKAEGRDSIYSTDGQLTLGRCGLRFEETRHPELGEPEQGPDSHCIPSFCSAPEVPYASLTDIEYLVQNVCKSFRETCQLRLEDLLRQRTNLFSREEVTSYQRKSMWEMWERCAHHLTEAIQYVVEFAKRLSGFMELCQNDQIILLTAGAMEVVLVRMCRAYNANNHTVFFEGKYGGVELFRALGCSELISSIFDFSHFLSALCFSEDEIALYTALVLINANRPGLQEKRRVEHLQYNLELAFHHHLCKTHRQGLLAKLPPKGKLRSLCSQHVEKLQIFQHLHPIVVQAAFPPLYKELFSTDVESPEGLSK
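A Gal4/UAS one-hybrid system in insect cells: metallothionein-promoter Gal4–ROR gamma fusion plus Photinus luciferase reporter. Copper sulfate 700 uM final, 20 hr ambient incubation, luminescent detection after 10 min with reagent.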
LDHA block: inhibitors of human lactate dehydrogenase A; purified LDHA, NADH/diaphorase-resazurin fluorescence; active compounds read low; activity change, % (values are at about 110 or 230 µM); P00338; 480,000 compounds, 0.15% hits; in the data active = activity change below about -30%; inconclusive = mostly about -25% to -30%;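 also: plate controls were DMSO wells for no effect and wells without enzyme for full effect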
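Remaining NADH was detected by diaphorase (0.133 mg/mL) converting 37 µM resazurin to fluorescent resorufin, read at 0 and 20 minutes. The preceding 5-minute room-temperature reaction used 2 nM LDHA, 0.2 mM sodium pyruvate and 0.06 mM NADH at pH 7.4.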
IL-1B inflam inh: inflammasome signaling inhibition, IL-1 beta readout. activity change, % at 57.5 µM. 360,000 compounds, 4.7% hits. THP-1 LPS/ATP IL-1B secretion, AlphaLISA, 16 h; active compounds read low. AID 743279; in the data active = activity change below about -50%; inconclusive = mostly about -30% to -49%
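THP-1 cells pretreated 1 hr with compounds (up to 57.5 uM final), then stimulated with LPS (250 ng/mL final) plus ATP (1.25 mM final); secreted IL-1B measured by AlphaLISA after 16 hr, decreased signal indicating inhibition.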
The depositor's hits bear a star; ? = inconclusive; / = not tested or not shown. Compounds with a hit are over-represented: about 18% of the library has one in this group of screens. Unless noted, calls follow the shape of the dose curve; as a rule, active = well fitted curve in the direction sought with a large enough effect; inconclusive = small, poorly fitted or top-dose-only effect, or another doubt; inactive = no such curve, though single readings can be large; an effect the other way counts as inactive or inconclusive. Unless noted, % is scaled to controls: 0 for no effect and ±100 for the full control effect.

SMILES | Gal4-VP16 FLuc | DT40 TDP1 no CPT | TDP1 cell CPT | RORg inh | LDHA block | IL-1B inflam inh
Cc1cc(C)c2oc(=O)cc(CN3CCC(C)CC3)c2c1 | -0.8% | 25.9µM* | ? | -15.8% | 0.2 | -4.7
CCOC(=O)c1c(-c2ccc(OC)cc2)csc1NC(=O)C1CCCO1 (stereo not drawn) | -4.9% | ? | ? | 38.8% | 0.3 | -20.1
NC(Cc1ccccc1)c1csc(Nc2nncc3ccccc23)n1 (stereo not drawn) | / | 23.1µM* | 20.6µM* | / | -3.0 | -26.0
COc1ccc(-c2nc3ccccn3c2Cl)cc1 | ? | -17.1% | ? | 15.8µM* | -4.8 | -2.5
COc1ccc(-n2ncc(C(=O)N3CCN(c4ccc(F)cc4)CC3)c2C)cc1 | 0.3% | ? | -28.9% | 29.4% | -4.2 | /
Cc1nc(-c2ccccc2)sc1C(=O)Nc1ccncc1 | / | / | / | / | 13.1 | /
CCOC(=O)c1cc(-c2ccccc2)nn1-c1ccccn1 | -4.6% | 0.5% | -15.2% | 1.3% | 1.8 | 4.3
C/C(=N\NC(=O)c1cc(-c2ccc(C)s2)nc2ccccc12)c1cccnc1 | ? | ? | 11.6µM* | ? | -9.6 | -53.4*
Cc1ccc(C(=O)NC2CC2)cc1S(=O)(=O)N1CCOCC1 | / | -0.2% | -2.4% | / | -5.3 | -12.2
O=C(CSc1nnc(-c2ccncc2)n1Cc1ccco1)OC1CCCCC1 | ? | -20.4% | -23.9% | 10µM* | 4.3 | 27.0
COc1ccc(/C=C/C(=O)Nc2nc3n(n2)C(c2ccc(F)cc2)C=C(c2ccccc2)N3)cc1 (stereo not drawn) | / | 3.66µM* | 5.17µM* | / | -13.8 | /
CCn1nc(C)cc1C(=O)Sc1ccc(C)cc1 | 7.6% | ? | ? | -17.3% | -5.4 | ?
COc1ccc(NS(=O)(=O)c2cc(NC(=O)c3cnc(C)cn3)ccc2N2CCCCC2)cc1 | -1.6% | ? | ? | 28.8% | -1.8 | -9.0
CCn1c2c(c(=O)[nH]c1=O)C(c1ccc(C(=O)O)cc1)C1=C(N2)c2ccccc2C1=O (stereo not drawn) | / | / | / | / | 6.3 | /
CCC(=O)Oc1cc2c(c3oc(=O)cc(-c4ccccc4)c13)CCC(C)(C)O2 | / | / | / | / | 12.0 | /
O=C(NCCNC(=O)c1c[nH]c2ccccc12)c1ccncc1 | / | / | / | / | 4.1 | /
O=C(CN1CCOCC1)N/N=C/c1cc2ccccc2nc1Cl | 18.8% | ? | ? | -21.0% | -4.5 | -10.1
O=C(N/N=C/c1cc(Cl)ccc1O)c1ccc(Br)cc1 | ? | 5.8µM* | 5.17µM* | 2.82µM* | -12.0 | 47.1
O=C(Nc1cccc(S(=O)(=O)N2CCCCCC2)c1)c1ccc(=O)[nH]c1 | / | 18.4µM* | ? | / | -9.5 | 61.4
Cc1ccc(S(=O)(=O)N/N=C/c2cccc3nccnc23)cc1 | -27.1% | 14.6µM* | 13µM* | 15.9% | -1.4 | 4.7
O=C(NNS(=O)(=O)c1ccc([N+](=O)[O-])cc1)c1ccccc1 | / | 3.1% | -3.9% | / | 9.0 | -3.5
CCOC(=O)c1scc(-c2ccccc2)c1S(=O)(=O)Nc1cc(Cl)c(OC)cc1OC | / | 14.6µM* | ? | / | -3.4 | /
CCc1nc(SCC(=O)c2ccc(Cl)s2)c2oc3ccccc3c2n1 | 3.3% | -25.1% | -25.9% | -8.1% | -14.5 | 2.1
CCNc1sc(C(C)=O)c(N)c1C#N | / | / | / | / | -34.9* | /
Cn1c(=O)cc2c3c(c(N4CCCCC4)ccc31)C(=O)c1ccccc1-2 | -13.4% | 10.3µM* | ? | -23.2% | 3.2 | -13.5
SMILES | Gal4-VP16 FLuc | DT40 TDP1 no CPT | TDP1 cell CPT | RORg inh | LDHA block | IL-1B inflam inh
OCCN1CCN(C2Cc3cc(Cl)ccc3Sc3ccc(Cl)cc32)CC1 (stereo not drawn) (tested in a mixture with another compound) | -0.8% | ? | 23.1µM* | 15.2% | 1.8 | -98.5*
C=CCn1c(SCC(=O)c2[nH]c(C)c(C(=O)OC)c2C)nc2scc(-c3ccc(OC)c(OC)c3)c2c1=O | ? | 8.2µM* | 16.4µM* | 1.9% | -8.3 | 6.7
Cc1ccc(-n2c(=O)c3c(c4cc(C)ccc4n3C)n(CC(=O)NCC3CCCO3)c2=O)cc1 (stereo not drawn) | / | ? | ? | / | 1.1 | 10.5
CC1CC(C)(C)Nc2c(O)cccc21 (stereo not drawn) | / | / | / | / | 72.6 | /
Cc1ccc(C(=O)N2CCCC(Nc3ccc(C(C)C)cc3)C2)cn1 (stereo not drawn) | 4.1% | -25.5% | ? | 18.0% | -1.3 | 67.3
COc1ccccc1CNc1ncnc2ccc(-c3ccccc3CN(C)C)cc12 | 1.3% | ? | ? | 20.9% | / | /
CCCCc1cc(=O)oc2c(C)c3c(cc12)C=CC1(CCCCC1)O3 | / | / | / | / | 1.3 | /
COc1ccc(CC(=O)NC(c2cccs2)C(C)C)c(OC)c1OC (stereo not drawn) | / | / | / | / | 0.0 | /
O=C(/C=C/NNC(=O)c1ccccc1O)c1ccccc1 | ? | 16.4µM* | ? | ? | -0.5 | -3.1
Cc1ccc(-c2noc(-c3ccccc3OCC(=O)Nc3ccccc3[N+](=O)[O-])n2)cc1 | / | 15.0% | -5.4% | / | -3.6 | /
O=C(CCCn1c(=O)c2ccccc2n(Cc2cccc(Cl)c2)c1=O)NCCc1ccc(Cl)cc1 | / | 18.4µM* | ? | / | -7.5 | /
C=CCNC(=O)CN1CCC(c2cc3ccccc3[nH]2)CC1 | / | / | / | / | -14.9 | /
O=C(O)C/C(=C/c1cccc(O)c1)c1nc2ccccc2o1 | / | / | / | / | -4.4 | /
CC1CCCCC1NC(=O)C1CC1C (stereo not drawn) | / | / | / | / | 5.3 | /
Cc1ccc(C)c(NC(=O)c2n[nH]c(=O)c3ccccc23)c1 | / | / | / | / | -0.4 | /
O=C(N/N=C/c1cc(O)ccc1Br)c1cccnc1 | 1.26µM* | 2.91µM* | 5.8µM* | 1.78µM* | -3.3 | 174.7
CCc1nnc(NC(=O)CSc2nc3cc(OC)ccc3cc2C)s1 | 4.3% | 8.2µM* | -28.0% | ? | -10.6 | -7.1
Nc1ccccc1SC1CC(=O)N(c2ccc(Cl)c(Cl)c2)C1=O (stereo not drawn) | -28.3% | 13µM* | 25.9µM* | 38.6% | -7.3 | ?
C=CCN(CC=C)C(=O)Nc1ccc2nc(C)sc2c1 | -8.9% | 20.6µM* | -25.5% | 17.6% | 9.2 | 15.5
CCCn1c(=O)c2sc(N3CCCC3)nc2n(CC(=O)NC2CCCCC2)c1=O | / | / | / | / | -1.1 | /
Cc1ccc(C(=O)/C=C/c2cn(CN3CCN(C)CC3)c3ccccc23)cc1 | ? | ? | -22.2% | -31.3% | 1.5 | -55.0*
Cc1ccccc1C(C)(O)c1cnc(C)n1Cc1ccccc1 (stereo not drawn) | / | 11.6µM* | 20.6µM* | / | -6.0 | -3.6
Cc1ccc(C2C(C#N)=C(N)Oc3c2oc(CO)cc3=O)cc1C (stereo not drawn) | / | / | / | / | 8.8 | /
